The source of these data is PubChem BioAssay (NCI).

The panel holds about 79,000 compounds, 15% with a hit somewhere; the sample as a whole holds those more often. Values without a mark were called inactive. Activity calls are given as the source filed them. No stated cut-off is given here; in the data, active means growth inhibition above about 70%; inactive means the rest.

A short description of the assay: NCI Yeast Anticancer Drug Screen. Data for the rad50 strain (AID 155).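 Further: 0% = growth of vehicle-only cultures of the same strain.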 To be noted: S. cerevisiae rad50 strain growth inhibition; at 5.0 µM (retest, dose inferred, filed as 0.5); active compounds read high. In outline:
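Vehicle-treated cultures provide the reference for the growth inhibition reported for compound-exposed, repair-deficient yeast.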
On to `COc1ccc(N=N/N=c2\sc3cc(Cl)ccc3n2C)cc1`, for which the growth inhibition is 29%. In the case of `O=c1ccc2nc3ccccc3ccc-2c1`, the growth inhibition is -159%. `CC(=O)Nc1ccc(O)c(=O)cc1`: the growth inhibition is 18%. `CC(=O)Oc1c([N+](=O)[O-])cc(-c2ccccc2)cc1[N+](=O)[O-]`: the growth inhibition is 18%.

Regarding `Cc1cc(O)c(C)c(C)c1N=Nc1ccccc1`, the growth inhibition is -157%.

As for `CCCCCCCC/C=C\CCCCCCCC(=O)O` (tested in a mixture with another compound), the growth inhibition was 4%. Take `O=S(=O)(Nc1ccc(Cl)cc1)c1ccccc1`: the growth inhibition is -3%. With `COC(=O)[C@@]12OC[C@]34[C@H]([C@@H](O)[C@@H]1O)[C@@]1(C)CC(=O)C(O)=C(C)[C@@H]1C[C@H]3OC(=O)[C@H](OC(=O)C(Cc1ccccc1)NC(=O)OC(C)(C)C)[C@@H]24` (stereo not given in full), the growth inhibition is 24%. For `CSC(=S)n1nc(-c2cccs2)c(N=Nc2ccc(Cl)cc2)c1C(F)(F)F`, the growth inhibition was 29%.

With `CCN1C2=NCCN2S(=O)(=O)c2ccccc21`, the growth inhibition is 5%. Turning to `CCCc1cc(-c2ccc(O)c(CCC)c2)ccc1O`, the growth inhibition was 92% (active). `O=[N+]([O-])c1ccc(-c2cccc(Cl)c2)c([N+](=O)[O-])c1`: the growth inhibition was 6%. As for `COC(=O)Oc1nn(C(=O)OC)c(=O)c2ccccc12`, the figure is -18%. The value for `Cc1n(CC(C)C)c2c([n+]1CC(=O)c1ccc([N+](=O)[O-])cc1)C(=O)c1ccccc1C2=O` was 56%; that for `O=C(c1ccccc1)C1C(c2ccccc2)OP(c2ccccc2)(c2ccccc2)(c2ccccc2)C1c1ccccc1` (stereo not given) was 83% (active). Regarding `Cc1nc2c(cnn2-c2ccccc2)c(=O)o1`, the growth inhibition was -143%. Regarding `CCOC(=O)C(=O)Nc1nc2c(s1)C(=O)c1ccccc1C2=O`, the growth inhibition is 14%. With `O=C(CCl)OCC(=O)c1ccc(-c2ccccc2)cc1`, the growth inhibition is 9%. With `ICCCCCCCCCC[n+]1ccc2ccccc2c1`, the growth inhibition was 32%.

Consider `CCC(C)OC(=O)Nc1cccc(Cl)c1` (stereo not given), for which the growth inhibition is 12%. Take `COc1ccccc1CN1CCCN(Cc2ccccc2OC)C1c1ccccc1F`: the growth inhibition was 2%.

For `ON=C(CC(O)(C(F)(F)Cl)C(F)(F)Cl)CC(O)(C(F)(F)Cl)C(F)(F)Cl`, the growth inhibition was 50%. The value for `COC(=O)Cn1/c(=N\N=C(/C)c2ccc(C)cc2)sc2ccccc21` was -13%; that for `CCN(CC)CCOc1ccc(NC(=S)Nc2ccc(OCC(C)C)cc2)cc1` was 2%. As for `CCCCCCCCCCNC(=O)CBr`, the figure is 2%; as for `CN(C)c1ccc(N=Nc2ccc(/C=C3\CCOC3=O)cc2)cc1`, -4%; as for `CCc1cccc(CC)c1NC(=O)C1=C(C)NC(C)=C(C(=O)Nc2c(CC)cccc2CC)C1c1ccc2c(c1)OCO2`, 54%. For `Nc1cc2[nH]c(=O)c3cc(Cl)ccc3c2cc1Cl`, the growth inhibition is 83% (active). Turning to `COc1ccc(OC(C)=O)c2c1CCC=CC2=O`, the growth inhibition is 14%. As for `COc1ccc(-c2n[nH]c(C(F)(F)F)c2N=NN(C)C)cc1OC`, the figure is 97% (active); as for `CCC(=NCCCCCCN=C(CC)c1cc(C)cc([N+](=O)[O-])c1O)c1cc(C)cc([N+](=O)[O-])c1O.[Fe]`, 10%; as for `COc1ccc(CN2CCCN(Cc3ccc(OC)cc3)C2Cc2cc(Cl)ccc2OC)cc1`, -3%. As for `Cc1cc(Cc2ccc(Cl)cc2)ccc1O`, the growth inhibition is 0%. Turning to `CNCCN[C@@H]1c2cc3c(cc2[C@@H](c2cc(OC)c(O)c(OC)c2)[C@H]2C(=O)OC[C@@H]21)OCO3`, the growth inhibition was 96% (active). Take `Cc1cc(NC(=S)SC(C)C)ccc1Br`: the growth inhibition is 5%. In the case of `CC1CC2(C)ON=C(c3ccccc3)N2c2ccccc2S1` (stereo not given), the growth inhibition was -25%. `O=C(Cc1ccccc1)OC(C(=O)c1ccccc1)c1ccccc1` (stereo not given): the growth inhibition is 4%.

On to `Nc1ccc2ccccc2c1N=Nc1ccccc1`, for which the growth inhibition was 6%. In the case of `Clc1ccc(C(c2ccc(Cl)cc2)c2cncnc2)cc1`, the growth inhibition is 18%.

Take `OC(C(=Nc1ccccc1)c1ccccc1)c1ccccc1` (stereo not given): the growth inhibition was 50%.
